A selection: hits, their analogues and other compounds. The true share with any hit is near 9.2%.
HPGD block – qHTS Assay for Inhibitors of HPGD (15-Hydroxyprostaglandin Dehydrogenase); purified HPGD, NADH fluorescence kinetic, PGE2 substrate; Potency, µM, usual class: inhibitors; hit rate 4.3% among 150,000
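NADH formation kinetics: reaction with 30 uM PGE2 and 1 mM NAD+ (final), 20 nM enzyme, Tris-HCl pH 8 with Tween 20, after 15 min compound preincubation at room temperature. Fluorescence change, last versus first of five reads.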
HTT cytoprotect – qHTS Multiplex Assay to Identify Dual Action Probes in a Cell Model of Huntington: Cytoprotection (ATP); PC12 HTT-Q103 induced, cytoprotection, ATP luminescence, 40 h; Potency, µM (titrated, usually from 56.4 µM), actives largely listed as activators; hit rate 0.14% among 230,000; active means well fitted curve in the direction sought with a large enough effect; inconclusive means small, poorly fitted or top-dose-only effect, or another doubt; inactive means no such curve, though single readings can be large; an effect the other way counts as inactive or inconclusive; further: nearly all actives have a fitted effect of over 45% in size
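Readout: ATPlite luminescence (ATP level). Model: stable PC12, inducible Htt exon1 Q103-GFP. Inducer: tebufenozide, 100 nM final. Compounds: dose series. No G418 in medium.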
ALDH1A1 inh – qHTS Assay for Inhibitors of Aldehyde Dehydrogenase 1 (ALDH1A1) | Aldehyde dehydrogenase 1A1 (Homo sapiens), P00352 | Purified ALDH1A1, NADH fluorescence, propionaldehyde substrate | Potency, µM (titrated, usually from 75.3 µM), actives largely listed as inhibitors | hit rate 7.3% among 220,000 | AID 1030, 2008
JMJD2E inh – qHTS Assay for Inhibitors of Human Jumonji Domain Containing 2E (JMJD2E) | Lysine-specific demethylase 4E (Homo sapiens), B2RXH2 | Potency, µM (top dose mostly 57.1 µM), hits mostly inhibitors | hit rate 1.6% among 230,000 | JMJD2E catalytic domain, FDH-coupled NADH fluorescence (FDH is formaldehyde dehydrogenase); further: nearly all actives have a fitted effect of over 50% in size
Target sequence (B2RXH2 1-337 limits assumed): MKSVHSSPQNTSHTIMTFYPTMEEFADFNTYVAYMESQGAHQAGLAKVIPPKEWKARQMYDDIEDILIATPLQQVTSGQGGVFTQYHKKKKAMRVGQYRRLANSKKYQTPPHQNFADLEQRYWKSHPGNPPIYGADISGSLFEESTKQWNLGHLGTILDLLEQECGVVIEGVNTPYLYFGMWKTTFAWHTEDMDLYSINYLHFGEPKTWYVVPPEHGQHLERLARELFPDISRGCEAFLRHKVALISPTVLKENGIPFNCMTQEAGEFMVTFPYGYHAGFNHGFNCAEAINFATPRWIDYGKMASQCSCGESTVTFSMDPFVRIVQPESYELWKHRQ
HTT aggregate – qHTS Multiplex Assay to Identify Dual Action Probes in a Cell Model of Huntington: Aggregate Formation (GFP). PC12 HttQ103-GFP aggregates, Acumen cytometry, 40 h. Potency, µM (series often up to 46.1 µM), usual class: inhibitors. hit rate 1.1% among 220,000. AID 1688, 2009; active means well fitted curve in the direction sought with a large enough effect; inconclusive means small, poorly fitted or top-dose-only effect, or another doubt; inactive means no such curve, though single readings can be large; an effect the other way counts as inactive or inconclusive; further: nearly all actives have a fitted effect of over 60% in size
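Aggregates are detected as GFP objects 1–25 µm with signal 6 STDEV over background in lysates of induced PC12 cells. These carry Huntingtin exon 1 with 103 glutamines fused to GFP under an ecdysone promoter; compounds titrated.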
LMNA splice mod – qHTS Assay for Modulators of Lamin A Splicing; Potency, µM (doses to about 46.1 µM), actives largely listed as inhibitors; HeLa LMNA splicing GFP/RFP minigene ratio, 48 h; hit rate 0.01% among 200,000; active means well fitted inhibition curve with a large enough effect in the signal ratio, with a control signal flat, not every such curve was filed as active; inconclusive means small, poorly fitted or top-dose-only effect, or effect the other way, or a change in a side signal; the % refers to the signal ratio
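S3 HeLa stable clones carrying a lamin A-EGFP splicing minigene plus DsRed2 were seeded at 600 cells/well in Opti-MEM with 2% FBS, pin-dosed and incubated 48 h at 37°C. Acumen cytometry (488 nm) gave the GFP/RFP total-intensity ratio.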
A number is an active result; 0 = inactive; ? = inconclusive; - = no result given; [ ] = another dose, or the depositor's remark. Unless noted, the call rests on the fitted dose curve; in most records, active means well fitted inhibition curve with a large enough effect (not every such curve was filed as active); inconclusive means small, poorly fitted or top-dose-only effect, or another doubt; inactive means no such curve, though single readings can be large or run the other way.

SMILES | HPGD block | HTT cytoprotect | ALDH1A1 inh | JMJD2E inh | HTT aggregate | LMNA splice mod
CC(=O)Nc1cccc(NC(=O)CSc2ccc(C(F)(F)F)cc2[N+](=O)[O-])c1 | ? | 0 | ? | 0 | 0 | 0
COc1ccc(CCNC(=O)CSc2nc3c(c(=O)n(C)c(=O)n3C)n2C(C)C)cc1OC | 0 | 0[10 µM] | 0 | 0 | 0 | 0
CCOC(=O)C1=C(CC)Nc2ccccc2N/C1=N\S(=O)(=O)c1cc(Br)ccc1Br | - | 0 | 0 | 0 | 17.8µM | -
O=C(CCCc1ccccc1)N1CCN(c2ccc([N+](=O)[O-])cc2)CC1 | 0 | 0 | 22.4µM | 0 | ? | 0[0.0737 µM]
CC(C)(C)[C@]1(O)CCN2CC3c4ccccc4CCc4cccc(c43)[C@@H]2C1 (some centres not stated) | 0 | 0 | 0 | 0 | 0 | ?
Cc1nnc(SCC(=O)Nc2nsc(-c3ccccc3)n2)s1 | 0 | 0[0.074 µM] | 0 | 0 | 13µM | 0
Cc1ccc(C(=O)Nc2cc(C(C)C)c(O)c(C(C)C)c2)cc1 | 0 | - | 0 | 0 | 10µM | ?
C/C(Cn1cnc([N+](=O)[O-])n1)=N\NC(=O)c1ccc(Br)cc1 | 0 | 0[10 µM] | 14.1µM | 0 | 0 | 0
O=C1CC[C@@H](CN(Cc2ccccn2)Cc2nc(-c3ccc(C(F)(F)F)cc3)no2)N1 | - | 0[10 µM] | 0 | 0 | 0[9.22 µM] | -
COc1ccc(N(C(=O)c2ccccc2)S(=O)(=O)c2cccs2)cc1 | - | 0[1.9 µM] | ? | 0 | 0[9.22 µM] | ?
Cc1cc(-c2n[nH]c(=S)n2/N=C/c2ccc(C)s2)n[nH]1 | 25µM | 0[10 µM] | 0 | 0 | 0 | 0
CC1C(C#N)=C(N)OC2=C1C(=O)CC(C)(C)C2 (configuration not stated) | ? | 0 | 0 | 0 | 0 | 0
CC(=O)O[C@H]1CC[C@@]2(C)[C@@H](CC[C@@]3(C)[C@H]2C(=O)C=C2[C@H]4C[C@](C)(C(=O)OCCN5CCCCC5)CC[C@]4(C)CC[C@@]23C)C1(C)C | - | 0 | - | - | - | -
COc1cc(C)c2c(=O)cc(-c3ccccc3)oc2c1 | 0 | - | 0 | 0 | - | ?
O=C(Nc1nc(-c2ccccc2)cs1)C1c2ccccc2Oc2ccccc21 | 0 | 0[10 µM] | 1.8µM | 0 | 0 | 0
CCCC(=O)Nc1c(-c2ccccc2)c(=O)c(C)nn1-c1ccc(C)cc1 | - | 0[10 µM] | - | 0 | 0[9.22 µM] | -
O=C(NNc1c2ccccc2nc2ccccc12)c1ccccc1O | 0 | 0[10 µM] | 0 | ? | 0 | 18µM
COc1cc(OC)c(S(=O)(=O)N2CCCCC2)cc1S(=O)(=O)N1CCCCC1 | 0 | 0[0.074 µM] | 3.55µM | 0 | 0 | 0
C=CCOn1c(=O)c(-c2ccccc2)[n+]([O-])c2ccccc21 | - | 0 | ? | 20µM | 0 | -
CCCn1c(C)nc2c(N(C)CCN(C)C)nc(C)nc21 | 0 | 0 | 0 | 0 | - | -
COc1ccc(-c2[nH]ncc2CN(C)CCc2c(C)n[nH]c2C)c(F)c1 | - | 0 | 10µM | 0 | 0 | -
CN(Cc1ccccc1)Cc1nc2c(c(=O)n(C)c(=O)n2C)n1CCc1ccccc1 | - | 0[0.074 µM] | - | - | - | -
COc1ncc2nc(-c3cn(C)c4ccccc34)c(=O)n(C[C@H]3CCCO3)c2n1 | - | 0 | ? | - | - | 0
CNC(=O)c1ccc(-n2nc(C)cc2-c2ccccc2)cc1 | 0 | 0 | ? | 0 | 0 | 0
O=C(NC1CCCCC1)c1cnn2c(C(F)(F)F)cc(-c3ccco3)nc12 | ? | 0 | ? | ? | 0 | 0
Cc1ccc2nc(-c3ccc(SCC(=O)Nc4nc(C)cs4)nc3)[nH]c2c1 | 0 | ? | 0 | ? | 0 | 0
CS(=O)(=O)Nc1cccc(-c2nccc(-n3ccnc3)n2)c1 | 18µM | 0 | 0 | ? | - | 0

High-throughput results (PubChem)
